Reference: PubChem BioAssay (NCI)
The panel holds about 83,000 compounds, 20% with a hit somewhere; the sample as a whole holds those more often.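 Single-dose data. Exposure time 48 hours. Values below 10 considered active.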 A number with no mark means an inactive call. Active and inactive are the calls of the source.

Columns and labels:
Assay in all cases: NCI-60 one-dose screen, 48 h (100 = growth as untreated, 0 = no growth, -100 = all killed)
Conditions in all cases: 10 µM
HCT-15 colon = tested on: HCT-15 colon
HT29 colon = tested on: HT29 colon
SNB-75 CNS = tested on: SNB-75 CNS
SNB-19 CNS = tested on: SNB-19 CNS
U251 CNS = tested on: U251 CNS
PC-3 prostate = tested on: PC-3 prostate
SK-MEL-5 melanoma = tested on: SK-MEL-5 melanoma
UACC-62 melanoma = tested on: UACC-62 melanoma
LOX IMVI melanoma = tested on: LOX IMVI melanoma
SK-MEL-28 melanoma = tested on: SK-MEL-28 melanoma
SK-MEL-2 melanoma = tested on: SK-MEL-2 melanoma
EKVX NSCLC = tested on: EKVX NSCLC
SN12C renal = tested on: SN12C renal
UO-31 renal = tested on: UO-31 renal
ACHN renal = tested on: ACHN renal
CAKI-1 renal = tested on: CAKI-1 renal
A498 renal = tested on: A498 renal
CCRF-CEM leukemia = tested on: CCRF-CEM leukemia
MOLT-4 leukemia = tested on: MOLT-4 leukemia
TK-10 renal = tested on: TK-10 renal

SMILES | growth (HCT-15 colon) | growth (HT29 colon) | growth (SNB-75 CNS) | growth (SNB-19 CNS) | growth (U251 CNS) | growth (PC-3 prostate) | growth (SK-MEL-5 melanoma) | growth (UACC-62 melanoma) | growth (LOX IMVI melanoma) | growth (SK-MEL-28 melanoma) | growth (SK-MEL-2 melanoma) | growth (EKVX NSCLC) | growth (SN12C renal) | growth (UO-31 renal) | growth (ACHN renal) | growth (CAKI-1 renal) | growth (A498 renal) | growth (CCRF-CEM leukemia) | growth (MOLT-4 leukemia) | growth (TK-10 renal) [%]
O=C1NC(=NC2CCCCCC2)N/C1=C\c1ccc2ncoc2c1 | 13% | 56.1% | 14.7% | 29.7% | 32.7% | 53.8% | 21.1% | 19.3% | 22.2% | 27.5% | 22.9% | 38.8% | 21.1% | 4.42% (active) | 9.91% (active) | 10% | -9.1% (active) | 18% | 38.2% | 
Cc1ccc(/C=C/C(=O)c2ccc(NC(=O)CSc3nnc(-c4c[nH]c5ccccc45)n3-c3ccccc3)cc2)c(C)c1 | 51.4% | 65.5% | 92.6% | 72.2% | 13.1% | 48.6% | 88.3% | 72.8% | 13.3% | 80.9% | 87.7% | 63.7% | 27.1% | 65.9% | 59.5% | 66.9% |  |  | 43.6% | 73.4
COc1ccc(CN2[C@@H](C(=O)NCc3ccc(C(=O)NO)cc3)Cc3c([nH]c4ccccc34)[C@@H]2C2CC2)cc1 | 19.5% | 10.9% | -12% (active) | 34.4% | 24.8% | 30.2% | -19.9% (active) | 3.09% (active) | 11.7% | 24.8% | 12.2% | 28.9% | 29% | 40.5% | 35.5% | 22.5% | -5.06% (active) | 15% | 11% | 
CCCn1c(O)c(N=Nc2nc(-c3cc4ccccc4oc3=O)cs2)c2cc(Br)ccc21 | 90.4% | 110% | 94.7% | 90.3% | 86% | 96.3% | 95.5% | 94.4% | 83.6% | 101% | 102% | 92.8% | 95.2% | 85.1% | 91.1% | 96.4% |  | 98.9% | 107% | 
CC[C@]12C=CCN3CC[C@@]4(c5cc(C#CCNc6ccc(C)c(Nc7nccc(-c8cccnc8)n7)c6)c(OC)cc5N(C)[C@H]4[C@@](O)(C(=O)OC)[C@@H]1OC(C)=O)C32 (some centres undefined) | 25.9% | 25.8% | 77.7% | 48.1% | 40.8% | 37.5% | 32.1% | 69.4% | 38.6% | 37.5% | 61.7% | 55.9% | 45.3% | 46.9% | 51.4% | 40.4% |  | 18.8% | 37.9% | 88
COc1ccc(CN2[C@@H](C(=O)NCc3ccc(C(=O)NO)cc3)Cc3c([nH]c4ccccc34)[C@@H]2C)cc1 | 19.1% | 17.6% | 15.8% | 40.3% | 33% | 29% | -21.1% (active) | -20.9% (active) | 1.67% (active) | 17.6% | 2.82% (active) | 11.9% | 29.8% | 36% | 36% | 39.5% | -5.13% (active) |  | 11.3% | 16.5
O=C(c1ccc(O)cc1)C1[C@H](c2ccccc2Br)[C@@H](c2ccccc2)NC12C(=O)Nc1ccc(Cl)cc12 (some centres undefined) | 12.3% | -30.4% (active) | 2.75% (active) | 17.2% | -31.9% (active) | 2.91% (active) | -33% (active) | 6.97% (active) | -100% (active) | 29.2% | -72.9% (active) | 10.5% | -46.3% (active) | 13.6% | 2.5% (active) | 8.16% (active) | 9.06% (active) | 4.97% (active) | -16.2% (active) | 
COc1ccc(Nc2nc(N)n(Cc3cccc(Br)c3)n2)cc1 | 8.53% (active) | 31.9% | 11.7% | 18.6% | 24.7% | 13.1% | -93.3% (active) | 2.3% (active) | -67.3% (active) | 5.84% (active) | -35.7% (active) | 6.36% (active) | 14.7% | 0.264% (active) | 1.18% (active) | 8.17% (active) | -19.5% (active) | 10.2% | 9.01% (active) | 
CCN1CCN(c2ccc(NC(=O)Nc3ccc4c(c3F)CCN4c3ccnc(C(=O)NC)c3)cc2C(F)(F)F)CC1 | -91.1% (active) | -79% (active) | -80.8% (active) | -84.3% (active) | -93.8% (active) | 23.4% | -100% (active) | 95.8% | -99.9% (active) | -83.6% (active) | 99.6% | -76.9% (active) | 104% | 85.3% | 54.9% | -87.9% (active) |  | -42.3% (active) |  | 118
CCCCCc1ccc(S(=O)(=O)N(C(C)=O)c2cc(-c3csc(N(C)C(C)=O)n3)ccc2N2CCN(C)CC2)cc1 | -89.7% (active) | -52.5% (active) | 73% | 32.2% | -36.2% (active) | 26.5% | -16% (active) | -88.2% (active) | -99.8% (active) | -94.3% (active) | 35.1% | 62.7% | 21.2% | 41.8% | 30.1% | 31.8% | 123% | -7.22% (active) |  | 
N#Cc1c(-c2ccc(F)cc2)nc(SCc2ccc(F)cc2)nc1N1CCOCC1 | 79.9% | 92.9% | -17.5% (active) | 43.7% | 47.1% | 71.6% | 74.3% | 69.3% | 76.4% | 85.8% | 78.7% | 60.1% | 72.9% | 86% | 46.7% | 30.7% |  |  | 91.6% | 77.6
C=C[C@@]12CN3CC[C@]1(O)[C@@](C(=O)OC)(CO2)c1[nH]c2ccccc2c1C3 | 63.7% | 92.7% | 105% | 84.4% | 81.8% | 41.3% | 18.3% | 63.9% | 67.2% | 89.4% | 86.1% | 53.5% | 67.5% | 69.5% | 73.6% | 70.1% | 81.8% | 55.3% | 76.7% | 
O=C(CNc1nc(-c2ccccc2)cs1)Nc1ccc([N+](=O)[O-])cc1Cl | 1.43% (active) | 34.8% | 82.3% | 43.8% | 15.8% | 38.2% | 8.63% (active) | 20.5% | -11.1% (active) | 62.1% | 20.1% | 18.5% | 13.4% | 25.5% | 38.8% | 44.9% |  | 15.3% | 11% | 52.9
O=c1[nH]c2ccccc2cc1CSc1ccc(Nc2nccc(-c3ccc4ccccc4c3)n2)cc1 | 30.6% | 49.9% | 111% | 71.2% | 20% | 1.09% (active) | 77% | 95.7% | 3.77% (active) | 65.7% | 96.5% | 68.1% | 54.1% | 93.7% | 79.5% | 72.6% | 82% | 79.9% | 75.1% | 
O=C(c1ccc(Cl)cc1)C1[C@H](c2ccccc2Br)[C@@H](c2ccccc2)NC12C(=O)Nc1ccc(Br)cc12 (some centres undefined) | 9.81% (active) | -36% (active) | 31.9% | 36.2% | -29.1% (active) | 6.63% (active) | 14.4% | 19.6% | -100% (active) | 43.8% | -51% (active) | 14.7% | -63.5% (active) | 13.5% | 11.9% | 8.82% (active) |  | 5.86% (active) | -9.97% (active) | 23.9
Nc1nc(Nc2ccc(Cl)cc2)nn1Cc1cccc(Br)c1 | 29.9% | 54.1% | 69.9% | 57.2% | 58.6% | 22.9% | 47.4% | 29.9% | 13.7% | 44.8% | 27.2% | 22.3% | 41.1% | 18.2% | 22.8% | 26.9% |  | 34.3% | 20.1% | 61.1
